NPYLR7 ag = mosquito NPYLR7 agonism; HEK293T NPYLR7/Galpha15, GCaMP6s calcium fluorescence; activation, % at 10 µM; 270,000 compounds, 0.15% hits; AID 1259423; in the data active = activation above about 40%;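 also: 0% = vehicle and 100% = reference agonist at the receptor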
hcGAS lum = human cGAS inhibition. recombinant h-cGAS, ATP depletion, Kinase-Glo luminescence. AID 1259398. 290,000 compounds, 0.081% hits. inhibition, % at 12.5 µM. Q8N884;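 also: 0% = vehicle reaction and 100% = reaction without DNA for no activity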
Target sequence (Q8N884 whole entry, looked up): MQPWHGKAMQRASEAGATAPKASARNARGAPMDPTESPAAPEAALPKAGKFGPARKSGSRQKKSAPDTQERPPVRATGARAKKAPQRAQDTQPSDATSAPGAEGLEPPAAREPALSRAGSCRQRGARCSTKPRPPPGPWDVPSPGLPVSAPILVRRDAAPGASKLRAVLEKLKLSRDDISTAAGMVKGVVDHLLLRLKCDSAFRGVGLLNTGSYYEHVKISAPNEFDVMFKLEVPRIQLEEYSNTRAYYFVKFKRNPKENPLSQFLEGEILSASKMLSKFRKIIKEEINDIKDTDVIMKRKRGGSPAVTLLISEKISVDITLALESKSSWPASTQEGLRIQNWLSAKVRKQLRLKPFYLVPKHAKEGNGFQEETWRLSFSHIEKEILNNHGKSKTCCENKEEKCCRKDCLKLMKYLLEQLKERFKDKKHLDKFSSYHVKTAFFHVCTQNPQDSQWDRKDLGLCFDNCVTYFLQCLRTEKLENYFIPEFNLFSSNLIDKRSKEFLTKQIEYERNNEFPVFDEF
mcGAS lum = mouse cGAS inhibition by luminescence. 160,000 compounds, 0.15% hits. recombinant cGAS, Kinase-Glo ATP depletion luminescence. inhibition, % at 12.5 µM. AID 1259399. Q8C6L5;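 also: 0% = negative control wells and 100% = reference inhibitor with no enzyme activity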
* marks the source's active call; other numbers are inactive results; . = no result shown; ! = not confirmed by another sample. The list is not random: actives were taken first. Their share in the collection is about 0.3%. Rule as the data show it, unless noted: active = inhibition above about 40%; inactive = the rest.

SMILES	NPYLR7 ag	hcGAS lum	mcGAS lum
CCCOc1ccc(-c2ccc(-c3noc(-c4ccccc4Br)n3)cc2)cc1	3	1	0
CCOc1ccc2cc(-c3nc4ccccc4s3)c(=O)oc2c1	0	-4	-5
Cc1csc(-c2cc3ccc(O)c(CN4CCN(CCO)CC4)c3oc2=O)n1	69*	-3	.
COc1cccc(-c2nc3ccc(Br)cn3c2NCc2ccccc2)c1	12	-10	89*!
CN1C(=CP(=O)(N(C)C)N(C)C)C(C)(C)c2ccccc21	1	3	.
O=C(CCl)Nc1ccc(Cl)cc1[N+](=O)[O-]	-1	-5	14
O=C(Nc1ccccc1I)c1c2c(nc3ccccc13)CCCC2	-1	-6	-9
COc1ccc([N+](=O)[O-])cc1NC(=O)CCl	-3	-4	44*
CCCCCCC1(C)NC(=O)N(CC(=O)NC(=O)NC2CCCCC2)C1=O (configuration not stated)	1	-6	.
O=C(NC(c1ccc(Cl)cc1)C1CC1)c1ccco1 (configuration not stated)	4	-8	-8
CCCCN(CC(=O)N1CCc2sccc2C1c1ccc(Cl)cc1)C(=O)CCC(=O)OCC (configuration not stated)	9	-4	-3
COc1ccc(N=C(N)N)cc1	5	-7	.
Cc1[nH]n(-c2nc(-c3ccccc3)cs2)c(=O)c1N=Nc1ccc(Cl)cc1	1	-3	-5
CCC(C)(C)NC(=O)c1ccc(CSc2ccc3ccccc3n2)cc1	10	-6	-6
O=c1[nH]c2c(Cl)c(Cl)c(Cl)cc2o1	-6	49*	82*
CC(C)=CCc1c2c(c(O)c3c(=O)c(O)c(-c4ccccc4)oc13)C=CC(C)(C)O2	-4	0	-3
CN(CC1COc2ccccc2O1)C(=O)CCl (configuration not stated)	-5	-7	54*
CSc1nnc2c(n1)OC(c1cc(Br)c(OC(=O)c3ccc([N+](=O)[O-])cc3)c(Br)c1)Nc1ccccc1-2 (configuration not stated)	7	6	42*
CC(=O)COc1ccc2c(c1)O/C(=C\c1ccccc1F)C2=O	-7	-3	-5
COC(=O)c1cnc(/C=C/c2cc(C)c(O)c(C)c2)s1	46*	-6	.
O=C(COc1cccc(Br)c1)Nc1nnc(-c2cccnc2)s1	1	-12	.
COc1cc2oc(=O)c3c4c(cc5ccc(c1CCN(C)C)c2c53)OCO4	2	44*	52*
CC(C(=O)O)n1c(O)c(C=C2C=Nc3ccccc32)sc1=S (configuration not stated)	75*	1	-5
C=CCN(Cc1nc2sc(C)c(C)c2c(=O)[nH]1)CC(O)COC(=O)CCC (configuration not stated)	10	-3	-4
CCN(CC)c1ccc(/C=C2\SC(=S)N(NC(=O)c3ccccc3)C2=O)cc1	5	-5	-6
SMILES	NPYLR7 ag	hcGAS lum	mcGAS lum
N#CC(=Cc1ccc(C=C(C#N)c2nnc3n2CCCCC3)cc1)c1nnc2n1CCCCC2	2	-3	.
N#CC1C(=N)Oc2cc(O)ccc2C1c1ccccc1I (configuration not stated)	82*	4	2
COc1ccc(N2C(=O)/C(=C\c3ccc[nH]3)N(C)C2=S)c([N+](=O)[O-])c1	46*	-4	-8
CCOc1ccc(OCCNS(=O)(=O)c2ccc3c(c2)CC(C)N3C(C)=O)cc1 (configuration not stated)	-11	-4	.
CCc1cc(=O)[nH]c2n[nH]c(=S)n12	-3	3	.
N#CC(C#N)=Cc1cn[nH]c1-c1cc2ccccc2o1	-1	19	46*
COc1cccc2cc(-c3nc4ccccc4[nH]3)c(=Nc3ccc(C(F)(F)F)cc3)oc12	4	-3	-8
O=C(O)CN1C(=O)C(=C2C(=O)N(CC(=O)O)c3ccccc32)SC1=S	1	-8	-1
N#Cc1cc(N2CCC(S(N)(=O)=O)CC2)c2ccccc2n1	3	-5	.
COc1ccc(C2CCCN2C(=O)NC2CCCCC2C)c(OC)c1 (configuration not stated)	-1	-12	-7
CCOc1nc(Cl)c(C#N)c(-c2ccccc2)c1C#N	6	45*	.
COc1cccc(CN(C(=O)c2cccc(F)c2)C2CC2)c1OCc1nc(CO)cs1	-6	-9	-7
O=C1c2ccccc2-c2nn(CN3CCN(c4ccccc4)CC3)c3cccc1c23	88*	14	4
COc1ccc2o/c(=N\NC(N)=S)c(-c3nc4ccccc4[nH]3)cc2c1	-2	2	.
Clc1cc2c(c(CSc3nnnn3-c3ccccc3)c1)OCOC2	6	72*	-2
O=C(O)C=C1C(=O)Nc2ccccc21	-1	-6	-4
Cc1ccc(NC2C=CS(=O)(=O)C2)cc1C (configuration not stated)	110*	-3	-3
C[C@@H](NC(=O)/C(C#N)=C/c1ccc(O)c(O)c1)c1ccccc1	5	5	-1
COc1cc(/C=C/c2nc3ccccc3o2)cc(Cl)c1O	334*	-3	-13
CC(C)c1nc(NC(=O)CS(=O)(=O)C2CCCC2)n(C)n1	3	-10	.
O=c1c(N=Nc2ccccc2Cl)c(-c2ccccc2)[nH]n1-c1nc(-c2ccccc2)cs1	8	22	3
CN1CCCN(c2ncccc2CNC(=O)c2cnn3ccccc23)CC1	2	-1	-14
COc1ccc(S(=O)(=O)NCCCN2CCOCC2)cc1N1CCN(S(=O)(=O)c2c(C)c(C)c(C)c(C)c2C)CC1	22	-1	-9
COc1ccc(NC[C@@H]2C=C(C)[C@H](Cc3nnc(C)o3)C[C@H]2C(C)C)cn1	55*	-5	-6
CCOc1cc2c(cc1N)OC(C)C2 (configuration not stated)	-2	-1	-5
SMILES	NPYLR7 ag	hcGAS lum	mcGAS lum
O=c1c2ccccc2c(-c2ccc(F)cc2)nn1-c1cc(Cl)ccc1[N+](=O)[O-]	2	-4	-5
CC(=O)Nc1cccc(C(=O)N(C)Cc2sccc2C)c1	-2	-2	.
Cc1cc(-c2ccccc2)cc2c3ccccc3c3ccccc3[n+]12	-6	41*	27
C=CCCC(O)CNc1ccc(-n2nc(OCCOCC)nc2-c2ccccc2C)cc1 (configuration not stated)	-1	52*	0
Cc1nc(=O)c(-c2ccccc2)c(C)n1-c1ccccc1O	80*	-3	-6
COCCCN1COc2ccc3c(c2C1)O/C(=C\c1cc(OC)c(OC)c(OC)c1)C3=O	61*	-8	-10
O=c1[nH]c2cc(Cl)c(Br)cc2o1	-3	24	42*
O=c1cc(-c2ccccc2)oc2cc(O)c(O)cc12	-4	34	29
COc1cccc(C(=O)Oc2ccc3c(c2)O/C(=C\c2ccc(C)o2)C3=O)c1	-6	0	-1
CCOC(=O)CCC(=O)N1CCN(C(=O)c2cc3ccoc3n2Cc2ccc(C)cc2)CC1C (configuration not stated)	8	-4	-3
